# Test results: PubChem BioAssay (NCI)
# About 83,000 compounds went through this panel and 20% of them were active in at least one assay; those are over-represented in the sample as a whole.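 The endpoint reported here, percent growth, reads 100 for growth as untreated, 0 for no net growth and -100 for all cells dead.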 Unmarked numbers belong to inactive results. The source made the active and inactive calls. The calls were made as follows: active = growth percent below 10; inactive = the rest.
# Test system: UACC-257 melanoma
# Test: NCI-60 one-dose screen, 48 h (100 = growth as untreated, 0 = no growth, -100 = all killed)
# Conditions: 10 µM
row,Structure (SMILES),growth
1,COc1ccc(-c2nn(-c3ccccc3)cc2/C=C/C(=O)c2ccc(NC(=O)CCCCCCC(=O)NO)cc2)cc1,114%
2,O=C(NCCCNc1cc(-c2cn(-c3ccccc3)nc2-c2cccc(O)c2)ccn1)Nc1cccc(C(F)(F)F)c1,21.1%
3,Cc1[nH]nc2ccc(-c3nc4cnc(N5CCN(C)CC5)cn4c3Nc3ccc(F)cc3Br)cc12,78.8%
4,O=C(/C=C/c1cccc(O)c1)c1ccc(O)cc1,95.3%
5,C#Cc1ccc(NC(=O)c2ccc(/C=C/C(=O)c3nccn3C)cc2)c(F)c1,64.7%
6,O=C(Nc1ccc(F)cc1)c1cc(-c2ccc(F)cc2F)ccc1O,-20.7% (active)
7,Oc1ccc(CSc2nnc(-c3ccc(Oc4ccccc4)cc3)o2)c2cccnc12,45.1%
8,Cc1ccc(NC(=O)c2ccc(CN3CCN(C)CC3)c(C(F)(F)F)c2)cc1Oc1ccc(-c2[nH]nc3ncnc(N)c23)cc1,58.5%
9,N#Cc1c(NC(=O)c2ccccc2C(F)(F)F)sc2c1CCC(=O)C2,-9.8% (active)
10,CCN(CC)c1ccc2cc(C(=O)NCCOCCOCCOCCn3cc(CCC(=O)Nc4ccc(C(=O)c5ccc(NC(=O)OC(C)(C)C)cc5)cc4)nn3)c(=O)oc2c1,63.1%
11,CS(=O)(=O)c1ccc(-c2nn(-c3ccccc3)cc2/C=N/NC(=O)c2ccncc2)cc1,96.7%
12,Cc1ccc(S(=O)(=O)N/N=C/c2cn(-c3ccc(F)cc3)nc2-c2ccc(S(C)(=O)=O)cc2)cc1,99.3%
